Source: PubChem BioAssay AID1159580 (chemical genetic matrix, 2015)
Several values for one entry are separate records, joined by “and”; a condition that tells them apart may be missing. Equal values may be shown once. Out of some 5,500 compounds screened, about 2,000 (36%) were called active. Roughly 18% stayed inconclusive and do not appear here. No stated cut-off is given here; in the data, active means normalized growth mostly below about 0.91 (no sharp cut-off); inconclusive means no clear call, values can overlap the other calls; inactive means mostly above about 0.92. Some of the results follow.

Assay: chemical genetic growth profiling, strain panel (AID 1159580);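 further: tested at 20 µM; growth read once vehicle control cultures reached saturation at 30 °C; 1 = growth at the plate median or of vehicle wells; lower values mean less growth of the strain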
Conditions: S. cerevisiae deletion strains, growth OD

Measured: normalized growth

O=C1CCCC2C3CC(CN12)[C@@H]1CCCCN1C3 (stereo not given in full)
inactive: locus YAL013W, strain DEP1, active compounds read low 1.02 | locus YAL021C, strain ccr4, active compounds read low 0.988 | locus YAL026C, strain drs2, active compounds read low 1.01 | locus YAL030W, strain snc1, active compounds read low 0.995 | locus YBL061C, strain skt5, active compounds read low 0.995 | locus YBR009C, strain hhf1, active compounds read low 0.999 | locus YBR021W, strain FUR4, active compounds read low 1.04 | locus YBR023C, strain chs3, active compounds read low 1 | locus YBR171W, strain sec66, active compounds read low 0.992 | locus YBR229C, strain ROT2, active compounds read low 0.985 | locus YBR231C, strain swc5, active compounds read low 0.996 | locus YBR279W, strain paf1, active compounds read low 1 | locus YCL011C, strain gbp2, active compounds read low 0.995 | locus YCL016C, strain dcc1, active compounds read low 0.993 | locus YCL029C, strain bik1, active compounds read low 0.982 | locus YCL061C, strain MRC1, active compounds read low 0.998 | locus YCL069W, strain vba3, active compounds read low 0.999 | locus YCR088W, strain abp1, active compounds read low 0.987 | locus YDL005C, strain med2, active compounds read low 0.991 | locus YDL035C, strain GPR1, active compounds read low 1.02 | locus YDL040C, strain nat1, active compounds read low 0.991 | locus YDL074C, strain BRE1, active compounds read low 1 | locus YDL101C, strain DUN1, active compounds read low 0.988 | locus YDL134C, strain PPH21, active compounds read low 0.993 | locus YDL185W, strain tfp1, active compounds read low 0.984 | locus YDL192W, strain arf1, active compounds read low 0.987 | locus YDR001C, strain nth1, active compounds read low 1 | locus YDR069C, strain doa4, active compounds read low 1.01 | locus YDR101C, strain arx1, active compounds read low 0.988 | locus YDR137W, strain rgp1, active compounds read low 1.01 | locus YDR159W, strain sac3, active compounds read low 0.987 | locus YDR162C, strain NBP2, active compounds read low 1.01 | locus YDR195W, strain ref2 0.981 | locus YDR297W, strain sur2, active compounds read low 0.993 | locus YDR318W, strain mcm21, active compounds read low 1 | locus YDR334W, strain swr1, active compounds read low 1.02 | locus YDR335W, strain msn5, active compounds read low 0.998 | locus YDR388W, active compounds read low 0.997 | locus YDR392W, strain spt3, active compounds read low 0.927 | locus YDR502C, strain sam2, active compounds read low 0.989 | locus YEL003W, strain gim4, active compounds read low 1 | locus YEL037C, strain rad23, active compounds read low 1.01 | locus YEL061C, strain CIN8 (second series), active compounds read low 0.998 | locus YEL061C, strain CIN8, active compounds read low 0.997 | locus YER015W, strain faa2, active compounds read low 1.01 | locus YER016W, strain bim1, active compounds read low 0.995 | locus YER110C, active compounds read low 0.977 | locus YER111C, strain swi4, active compounds read low 0.998 | locus YER155C, strain BEM2 (second series), active compounds read low 1.02 | locus YER155C, strain BEM2, active compounds read low 0.98 | locus YER167W, strain BCK2, active compounds read low 1.01 | locus YFR010W, strain ubp6, active compounds read low 1 | locus YGL078C, strain dbp3, active compounds read low 0.995 | locus YGL086W, strain mad1, active compounds read low 1 | locus YGL167C, strain pmr1, active compounds read low 0.991 | locus YGL173C, strain kem1, active compounds read low 0.979 | locus YGL227W, strain vid30, active compounds read low 1 | locus YGL240W, strain doc1, active compounds read low 1 | locus YGL248W, strain PDE1, active compounds read low 0.995 | locus YGL253W, strain hxk2, active compounds read low 1 | locus YGR078C, strain PAC10, active compounds read low 1.01 | locus YGR135W, strain pre9, active compounds read low 1 | locus YGR229C, strain SMI1, active compounds read low 1.02 | locus YGR252W, strain gcn5, active compounds read low 1 | locus YHR013C, strain ard1, active compounds read low 0.984 | locus YHR027C, strain rpn1, active compounds read low 0.988 | locus YHR030C, strain SLT2, active compounds read low 0.993 and 0.983 | locus YHR079C, strain IRE1 (second series), active compounds read low 1 | locus YHR079C, strain IRE1, active compounds read low 1.01 | locus YHR094C, strain hxt1, active compounds read low 0.982 | locus YHR129C, strain ARP1, active compounds read low 0.983 | locus YHR142W, strain chs7, active compounds read low 0.996 | locus YHR200W, strain rpn10, active compounds read low 0.997 | locus YIL066C, strain RNR3, active compounds read low 1 | locus YIL073C, strain SPO22, active compounds read low 1.02 | locus YIL125W, strain kgd1, active compounds read low 0.994 | locus YIR030C, strain dcg1, active compounds read low 0.993 | locus YJL092W, strain hpr5, active compounds read low 1 | locus YJL095W, strain BCK1 (second series), active compounds read low 0.99 | locus YJL095W, strain BCK1, active compounds read low 0.983 and 0.957 | locus YJL115W, strain asf1, active compounds read low 0.989 | locus YJL129C, strain trk1, active compounds read low 0.99 | locus YJL134W, strain LCB3, active compounds read low 0.997 | locus YJL154C, strain vps35, active compounds read low 0.993 | locus YJL164C, strain tpk1, active compounds read low 1 | locus YJL166W, strain qcr8, active compounds read low 0.989 | locus YJL168C, strain set2, active compounds read low 1 | locus YJL187C, strain SWE1 (second series), active compounds read low 0.987 | locus YJL187C, strain SWE1, active compounds read low 0.996 | locus YJR043C, strain POL32, active compounds read low 1.04 | locus YJR066W, strain TOR1, active compounds read low 0.992 | locus YKL009W, strain mrt4, active compounds read low 0.974 | locus YKL068W, active compounds read low 0.99 | locus YKL085W, strain MDH1 (second series), active compounds read low 1.01 | locus YKL085W, strain MDH1, active compounds read low 1.01 | locus YKL160W, strain elf1, active compounds read low 0.982 | locus YKR001C, strain vps1, active compounds read low 1.01 | locus YKR026C, strain gcn3, active compounds read low 0.99 | locus YKR091W, strain srl3, active compounds read low 1 | locus YLL001W, strain dnm1, active compounds read low 0.979 | locus YLL026W, active compounds read low 0.989 | locus YLL041C, strain sdh2, active compounds read low 1 | locus YLR027C, strain aat2, active compounds read low 0.99 | locus YLR039C, strain RIC1, active compounds read low 1.04 | locus YLR058C, strain SHM2, active compounds read low 0.992 | locus YLR102C, strain apc9, active compounds read low 0.992 | locus YLR113W, strain HOG1, active compounds read low 0.977 | locus YLR221C, strain rsa3, active compounds read low 0.981 | locus YLR258W, strain gsy2, active compounds read low 0.999 | locus YLR262C, strain YPT6 (second series), active compounds read low 0.986 | locus YLR262C, strain YPT6, active compounds read low 1.04 | locus YLR268W, strain sec22, active compounds read low 0.979 | locus YLR320W, strain mms22, active compounds read low 0.979 | locus YLR330W, strain CHS5, active compounds read low 1.01 | locus YLR342W, strain FKS1 (second series), active compounds read low 1.01 | locus YLR342W, strain FKS1, active compounds read low 1.01 | locus YLR357W, strain rsc2, active compounds read low 0.979 | locus YLR370C, strain arc18, active compounds read low 1 | locus YLR371W, strain rom2, active compounds read low 0.984 | locus YLR384C, strain iki3, active compounds read low 1.01 | locus YLR418C, strain cdc73, active compounds read low 1.02 | locus YML016C, strain PPZ1, active compounds read low 0.978 | locus YML032C, strain rad52, active compounds read low 1 | locus YML120C, strain ndi1, active compounds read low 0.996 | locus YML124C, strain tub3, active compounds read low 0.991 | locus YMR058W, strain fet3, active compounds read low 1.01 | locus YMR078C, strain ctf18, active compounds read low 0.991 | locus YMR125W, strain sto1, active compounds read low 0.975 | locus YMR129W, active compounds read low 0.995 | locus YMR205C, strain PFK2, active compounds read low 0.978 | locus YMR223W, strain ubp8, active compounds read low 0.995 | locus YMR231W, strain pep5, active compounds read low 0.999 | locus YMR307W, strain GAS1, active compounds read low 1.06 | locus YNL067W, strain RPL9B, active compounds read low 0.993 | locus YNL071W, strain lat1, active compounds read low 0.997 | locus YNL153C, strain GIM3, active compounds read low 0.993 | locus YNL183C, strain NPR1, active compounds read low 0.967 | locus YNL209W, strain ssb2, active compounds read low 1 | locus YNL233W, strain BNI4, active compounds read low 0.998 | locus YNL248C, strain rpa49, active compounds read low 0.993 | locus YNL250W, strain rad50, active compounds read low 0.984 | locus YNL271C, strain bni1, active compounds read low 0.991 | locus YNL298W, strain CLA4, active compounds read low 1 | locus YNL307C, strain MCK1, active compounds read low 0.985 | locus YNL322C, strain KRE1 (second series), active compounds read low 0.979 | locus YNR049C, strain mso1, active compounds read low 0.994 | locus YNR052C, strain pop2, active compounds read low 0.993 | locus YOL006C, strain TOP1, active compounds read low 0.968 | locus YOL012C, strain htz1 2.29 | locus YOL147C, strain pex11, active compounds read low 0.992 | locus YOR001W, strain rrp6, active compounds read low 1.03 | locus YOR061W, strain CKA2, active compounds read low 0.988 | locus YOR069W, strain VPS5, active compounds read low 0.982 | locus YOR070C, strain gyp1, active compounds read low 1.02 | locus YOR080W, strain dia2, active compounds read low 0.986 | locus YOR083W, strain WHI5, active compounds read low 0.973 | locus YOR106W, strain vam3, active compounds read low 1 | locus YOR136W, strain idh2, active compounds read low 0.985 | locus YOR144C, strain elg1, active compounds read low 0.998 | locus YOR184W, strain ser1, active compounds read low 0.991 | locus YOR231W, strain MKK1, active compounds read low 1.01 | locus YOR265W, strain rbl2, active compounds read low 1 | locus YOR270C, strain vph1, active compounds read low 1.03 | locus YOR290C, strain snf2, active compounds read low 0.975 | locus YOR316C, strain cot1, active compounds read low 0.993 | locus YPL051W, strain arl3, active compounds read low 0.993 | locus YPL078C, strain atp4, active compounds read low 0.997 | locus YPL106C, strain sse1, active compounds read low 0.968 | locus YPL240C, strain hsp82, active compounds read low 0.999 | locus YPL256C, strain CLN2, active compounds read low 1.01 | locus YPR119W, strain clb2, active compounds read low 0.999 | locus YPR141C, strain kar3, active compounds read low 0.982 | locus YPR163C, strain tif3, active compounds read low 0.996 | locus YPR167C, strain met16, active compounds read low 0.995 | strain wtn01, active compounds read low 0.967
